In PubChem BioAssay (NCATS):
Records with an inconclusive call do not appear. Activity calls are given as the source filed them. Calls follow the shape of the dose curve; as a rule, active = well fitted curve in the direction sought with a large enough effect; inconclusive = small, poorly fitted or top-dose-only effect, or another doubt; inactive = no such curve, though single readings can be large; an effect the other way counts as inactive or inconclusive.

What was measured:
[1] = target: Rap guanine nucleotide exchange factor 3 (Homo sapiens) (UniProt O95398); assay: Confirmatory qHTS for antagonist of cAMP-regulated guanine nucleotide exchange factor 3 (EPAC1) (AID 1645880); settings: EPAC1 Rap1B-BODIPY-GDP exchange, fluorescence; series mostly up to 115 µM; also: nearly all actives have a fitted effect of over 55% in size; also: potency is read from the fitted curve at half-maximal effect
In short: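 Nucleotide exchange uses 100 nM EPAC1, 250 nM RAP1B-BODIPY-GDP and 50 uM GDP, with compounds in a concentration-titration series. After 5 min at room temperature, fluorescence (480 nm ex/540 nm em) is read every 5 min for 30 min. Data are normalized to control ATA and DMSO.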

[2] = target: Rap guanine nucleotide exchange factor 3 (Homo sapiens) (UniProt O95398); assay: Confirmatory qHTS for agonist of cAMP-regulated guanine nucleotide exchange factor 3 (EPAC1) (AID 1645881); settings: EPAC1 Rap1B BODIPY-GDP exchange fluorescence; series mostly up to 154 µM;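 also: EPAC1 catalysed release of BODIPY-GDP from Rap1B seen as fluorescence loss; 100% = effect of cAMP agonist control; nearly all actives have a fitted effect of over 75% in size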
[3] = target: Rap guanine nucleotide exchange factor 4 (Homo sapiens) (UniProt Q8WZA2); assay: Confirmatory qHTS for agonist of cAMP-regulated guanine nucleotide exchange factor 4 (EPAC2) (AID 1645884); settings: EPAC2 GEF activity, Rap1B-BODIPY-GDP fluorescence; series mostly up to 154 µM;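 also: nucleotide exchange releases bodipy-GDP from Rap1 and this lowers its fluorescence; % is scaled to controls: 0 for no effect and ±100 for the full control effect; nearly all actives have a fitted effect of over 65% in size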
[4] = target: Rap guanine nucleotide exchange factor 4 (Homo sapiens) (UniProt Q8WZA2); assay: Confirmatory qHTS for antagonist of cAMP-regulated guanine nucleotide exchange factor 4 (EPAC2) (AID 1645885); settings: EPAC2 Rap1B-BODIPY-GDP exchange fluorescence, biochemical; series mostly up to 12.7 µM; also: nearly all actives have a fitted effect of over 25% in size; also: potency is read from the fitted curve at half-maximal effect; as to activity change, negative = inhibition: % is scaled to controls: 0 for no effect and ±100 for the full control effect
[5] = target: Rap guanine nucleotide exchange factor 3 (Homo sapiens) (UniProt O95398); assay: Counterscreen qHTS for antagonist of cAMP-regulated guanine nucleotide exchange factor 3 (EPAC1) (AID 1645888); settings: Rap1B-BODIPY-GDP nucleotide exchange, fluorescence; series mostly up to 154 µM;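 also: fluorescence loss as bound BODIPY-GDP is released from Rap1B; % of control where 0% means no effect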
In short: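 Rap1B–BODIPY-GDP (250 nM) with 50 uM GDP; compounds pin-transferred to 9.74 nM–152 uM final (activator) or from 7.32 nM upwards (inhibitor). Fluorescence Ex/Em 480/540 nm read at 5 and 30 min, then after adding cAMP or buffer, at room temperature.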

Sequence of Rap guanine nucleotide exchange factor 4 (Homo sapiens) (Q8WZA2 whole entry, looked up): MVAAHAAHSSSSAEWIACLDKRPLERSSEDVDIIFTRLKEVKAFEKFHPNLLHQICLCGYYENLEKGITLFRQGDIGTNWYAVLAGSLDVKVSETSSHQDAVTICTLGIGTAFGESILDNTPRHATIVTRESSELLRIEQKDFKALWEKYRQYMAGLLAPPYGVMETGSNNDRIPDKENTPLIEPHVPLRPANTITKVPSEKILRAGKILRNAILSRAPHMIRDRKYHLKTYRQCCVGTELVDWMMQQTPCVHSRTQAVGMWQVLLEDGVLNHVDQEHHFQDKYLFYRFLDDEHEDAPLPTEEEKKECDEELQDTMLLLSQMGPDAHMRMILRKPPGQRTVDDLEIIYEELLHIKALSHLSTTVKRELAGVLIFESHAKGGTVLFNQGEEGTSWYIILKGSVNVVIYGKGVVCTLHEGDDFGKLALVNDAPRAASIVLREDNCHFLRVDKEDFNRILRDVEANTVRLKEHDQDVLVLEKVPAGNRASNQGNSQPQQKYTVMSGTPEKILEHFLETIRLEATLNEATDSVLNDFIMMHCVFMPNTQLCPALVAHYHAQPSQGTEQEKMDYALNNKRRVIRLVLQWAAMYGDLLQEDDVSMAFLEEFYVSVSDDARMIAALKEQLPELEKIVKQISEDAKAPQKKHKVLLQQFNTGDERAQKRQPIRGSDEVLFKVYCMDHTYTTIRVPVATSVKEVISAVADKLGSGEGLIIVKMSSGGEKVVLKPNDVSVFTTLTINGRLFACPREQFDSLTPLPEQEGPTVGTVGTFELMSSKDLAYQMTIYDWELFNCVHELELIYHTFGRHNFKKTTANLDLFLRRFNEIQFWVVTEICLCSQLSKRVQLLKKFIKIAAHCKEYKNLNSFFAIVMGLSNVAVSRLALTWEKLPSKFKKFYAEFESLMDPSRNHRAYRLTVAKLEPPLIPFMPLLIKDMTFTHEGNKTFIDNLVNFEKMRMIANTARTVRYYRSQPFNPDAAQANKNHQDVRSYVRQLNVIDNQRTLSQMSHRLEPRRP
Sequence of Rap guanine nucleotide exchange factor 3 (Homo sapiens) (O95398 whole entry, looked up): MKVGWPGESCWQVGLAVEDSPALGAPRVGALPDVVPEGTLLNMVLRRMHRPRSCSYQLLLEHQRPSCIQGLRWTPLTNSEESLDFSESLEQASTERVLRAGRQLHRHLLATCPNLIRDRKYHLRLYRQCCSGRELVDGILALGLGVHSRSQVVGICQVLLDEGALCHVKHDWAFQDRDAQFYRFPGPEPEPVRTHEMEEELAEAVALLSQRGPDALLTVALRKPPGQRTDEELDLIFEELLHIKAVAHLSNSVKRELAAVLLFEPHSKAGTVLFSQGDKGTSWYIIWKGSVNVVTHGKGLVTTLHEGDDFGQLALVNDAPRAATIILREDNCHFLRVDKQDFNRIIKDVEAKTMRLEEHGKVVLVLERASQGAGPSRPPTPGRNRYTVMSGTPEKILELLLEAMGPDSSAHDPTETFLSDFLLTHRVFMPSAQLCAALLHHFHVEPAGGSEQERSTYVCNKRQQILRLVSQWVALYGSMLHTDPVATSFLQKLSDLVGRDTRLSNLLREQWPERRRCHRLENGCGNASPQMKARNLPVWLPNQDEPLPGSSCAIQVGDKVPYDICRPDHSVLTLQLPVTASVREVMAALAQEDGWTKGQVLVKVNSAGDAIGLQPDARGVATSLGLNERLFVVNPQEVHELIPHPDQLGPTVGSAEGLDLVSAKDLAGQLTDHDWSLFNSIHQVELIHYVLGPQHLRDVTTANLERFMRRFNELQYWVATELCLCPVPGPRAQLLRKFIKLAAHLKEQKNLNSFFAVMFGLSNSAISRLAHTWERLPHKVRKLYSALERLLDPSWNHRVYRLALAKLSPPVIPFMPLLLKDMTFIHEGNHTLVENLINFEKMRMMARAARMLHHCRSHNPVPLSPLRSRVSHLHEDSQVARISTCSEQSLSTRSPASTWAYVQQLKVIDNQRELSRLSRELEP

CC1=NN(c2ccccc2)C(=O)C1/C=C1\NC(=S)NC1=O (stereo not given)
inactive: Potency [2] | Potency [3] | Potency [4] | Potency [5]
active: Potency [1] 67.5 µM

Cc1c(C(=O)NCc2ccc(F)cc2)sc(=O)n1Cc1ccccc1F
active: Potency [4] 67.5 µM
inactive: Potency [1] | Potency [2] | Potency [3] | Potency [5]

O=C(c1ccccc1)c1ccc2nc(-c3ccco3)c(-c3ccco3)nc2c1
active: Potency [1] 4.78 µM
inactive: Potency [2] | Potency [3] | Potency [4] | Potency [5]

COc1ccc(N2CCN(C(=O)c3sc4nc(-c5ccc(F)cc5)cn4c3C)CC2)cc1
inactive: Potency [1] | Potency [2] | Potency [3] | Potency [4] | Potency [5]

NNc1nc2c(Cl)c(Cl)ccc2s1
inactive: Potency [1] | Potency [2] | activation [3] 7.89% [at 17.1 µM, percent relative to cAMP agonist control] | Potency [4] | activity change, negative = inhibition [5] 3.53% [at 30.8 µM]

C=CCOC(=O)C1=C(C)Nc2nnnn2C1c1cccs1 (stereo not given)
inactive: Potency [1] | Potency [2] | Potency [3] | Potency [4] | Potency [5]

CN1CCN(C(CNC(=O)c2ccc(Br)o2)c2ccc(F)cc2)CC1 (stereo not given)
active: Potency [4] 1.69 µM
inactive: Potency [1] | Potency [2] | activation [3] 4.5% [at 17.1 µM, percent relative to cAMP agonist control] | activity change, negative = inhibition [5] -2.27% [at 30.8 µM]

Cc1ccc2c(c1)c1c3n2CCN(C(=O)C2CC2)C3CCC1 (stereo not given)
active: Potency [4] 75.7 µM
inactive: Potency [1] | Potency [2] | Potency [3] | Potency [5]

CCCN1C(=O)c2ccccc2NC1c1ccc(OC)cc1OC (stereo not given)
inactive: Potency [1] | Potency [2] | Potency [3] | Potency [4] | Potency [5]

COc1ccccc1Nc1nc(N)nc(CN2CCC(C)CC2)n1
inactive: Potency [1] | Potency [2] | Potency [3] | Potency [4] | Potency [5]

Cc1ccc(S(=O)(=O)/N=C2\SC(CC(=O)Nc3ccc(F)cc3)C(=O)N2c2ccccc2)cc1 (stereo not given)
inactive: Potency [1] | Potency [2] | activation [3] 3.37% [at 17.1 µM, percent relative to cAMP agonist control] | Potency [4] | activity change, negative = inhibition [5] -39.2% [at 30.8 µM]

Cc1ccc(S(=O)(=O)N2CCCCC2)cc1C(=O)NCCC1=CCCCC1
inactive: Potency [1] | Potency [2] | Potency [3] | Potency [4] | Potency [5]

CCOC(=O)C1CCCCN1C(=O)c1oc2c(Cl)cc(C)cc2c1C (stereo not given)
inactive: Potency [1] | Potency [2] | Potency [3] | Potency [4] | Potency [5]

COc1ccc(/C=N/Nc2ccc(C(=O)O)cc2)cc1Br
inactive: Potency [1] | Potency [2] | Potency [3] | Potency [4] | Potency [5]

Cc1ccc(N2C(=O)c3ccccc3C2C(=O)c2ccc(O)cc2O)cc1 (stereo not given)
inactive: Potency [1] | Potency [2] | Potency [3] | Potency [4] | Potency [5]

CC1=CC2=NC(=O)/C(=C\c3cccn3CCOc3ccc(C)c(C)c3)C(=N)N2O1
inactive: Potency [1] | Potency [2] | Potency [3] | Potency [4] | Potency [5]

CC1(C(=O)NS(=O)(=O)c2cccc(Cl)c2)CCN1C(=O)C1(c2ccc(Cl)cc2)CC1 (stereo not given)
active: Potency [1] 31.6 µM
inactive: Potency [2] | activation [3] 2.34% [at 17.1 µM, percent relative to cAMP agonist control] | Potency [4] | activity change, negative = inhibition [5] -16.3% [at 30.8 µM]

O=c1[nH]c(Nc2ccccc2)cc2ccccc12
inactive: Potency [2] | Potency [3] | Potency [4] | Potency [5]
active: Potency [1] 37.9 µM

CCOC(=O)[C@@H](NC(=O)/C=C/[C@H]1O[C@@H](n2cc(C)c(=O)[nH]c2=O)C[C@@H]1O)C(C)C
inactive: Potency [1] | Potency [2] | Potency [3] | Potency [4] | Potency [5]

Cc1cccc(Cn2c(SCc3ccc(C(=O)N4CCCCCC4)cc3)nc3ccncc32)c1
inactive: Potency [1] | Potency [2] | Potency [3] | Potency [4] | Potency [5]

COc1ccc(C(=O)c2c(-c3ccc(OC)cc3)oc3ccccc23)cc1
inactive: Potency [1] | Potency [2] | Potency [3] | Potency [5]
active: Potency [4] 15.1 µM

CCN(CC)c1ccc(Nc2nc(-c3cccnc3)cs2)cc1
inactive: Potency [1] | Potency [2] | Potency [3] | Potency [4] | Potency [5]

CCOc1ccc(NC(=O)CN(C)C(=O)c2cc(C3CC3)nn2-c2ccccc2)cc1OCC
inactive: Potency [1] | Potency [2] | Potency [3] | Potency [4] | Potency [5]

CC(C)c1nc(SCC(=O)N2CCCc3ccccc32)c2c(=O)n(C)c(=O)n(C)c2n1
inactive: Potency [1] | Potency [2] | Potency [3] | Potency [4] | Potency [5]

COc1ccc(/C=C2/SC(=S)N(c3ccc(S(=O)(=O)Nc4nccs4)cc3)C2=O)cc1
active: Potency [1] 33.8 µM
inactive: Potency [2] | Potency [3] | Potency [4] | Potency [5]

COc1cccc(NC(=O)Cn2cc(C(=O)C3CC3)c3ccccc32)c1
inactive: Potency [1] | Potency [2] | Potency [3] | Potency [4] | Potency [5]

O=C(/C=C/c1ccco1)Nc1cccc(C(=O)Nc2ccccc2C(=O)O)c1
active: Potency [1] 3.98 µM
inactive: Potency [2] | activation [3] 3.49% [at 17.1 µM, percent relative to cAMP agonist control] | Potency [4] | activity change, negative = inhibition [5] 19% [at 30.8 µM]

COc1cc(NS(=O)(=O)c2ccc(NC(=O)/C(=C/c3ccccc3Cl)NC(=O)c3ccccc3)cc2)nc(OC)n1
inactive: Potency [2] | Potency [3] | Potency [4] | Potency [5]
active: Potency [1] 84.9 µM

CCCN1C(=O)c2[nH]nc(-c3ccccc3)c2C1c1cccc(O)c1 (stereo not given)
inactive: Potency [1] | Potency [2] | Potency [3] | Potency [4] | Potency [5]

CCC(=O)N1CCc2cc(OC)c(OC)cc2C1COc1ccccc1OC (stereo not given)
inactive: Potency [1] | Potency [2] | Potency [3] | Potency [4] | Potency [5]

CCN(CC(=O)Nc1ccccc1C(F)(F)F)C(=O)c1cc2c(s1)CCCCC2
inactive: Potency [1] | Potency [2] | Potency [3] | Potency [4] | Potency [5]

CCOc1ccccc1NC1c2ccccc2C(=O)N1Cc1ccco1 (stereo not given)
inactive: Potency [1] | Potency [2] | Potency [3] | Potency [4] | Potency [5]

O=C(c1ccc2nc(N3CCOCC3)sc2c1)N1CCC(Cc2ccccc2)CC1
inactive: Potency [1] | Potency [2] | Potency [3] | Potency [4] | Potency [5]

COc1ccccc1C(=O)NC(=O)Cn1nc(C)c([N+](=O)[O-])c1C
inactive: Potency [1] | Potency [2] | activation [3] 4.27% [at 17.1 µM, percent relative to cAMP agonist control] | Potency [4] | activity change, negative = inhibition [5] 11.7% [at 30.8 µM]

Cc1c(Br)c(=O)oc2c(Br)c(O)c(O)cc12
active: Potency [1] 3.16 µM
inactive: Potency [2] | activation [3] 9.71% [at 17.1 µM, percent relative to cAMP agonist control] | Potency [4] | activity change, negative = inhibition [5] 21.7% [at 30.8 µM]

COc1cccc(CN2C(=O)C3(SCC(=O)N3c3ccc(F)cc3)c3ccccc32)c1 (stereo not given)
inactive: Potency [1] | Potency [2] | Potency [3] | Potency [4] | Potency [5]

O=[N+]([O-])c1cc2ccccc2c(O)c1O
inactive: Potency [2] | activation [3] 8.01% [at 17.1 µM, percent relative to cAMP agonist control] | Potency [4] | activity change, negative = inhibition [5] 9.83% [at 30.8 µM]
active: Potency [1] 31.6 µM

COc1cccc(NC(=O)CSc2nnc3[nH]c(=O)cc(-c4ccccc4)n23)c1
inactive: Potency [1] | Potency [2] | Potency [3] | Potency [4] | Potency [5]

O=C(/C=C/c1ccco1)NC(=S)Nc1cccc([N+](=O)[O-])c1
inactive: Potency [2] | activation [3] 7.76% [at 17.1 µM, percent relative to cAMP agonist control] | Potency [4] | activity change, negative = inhibition [5] -9.95% [at 30.8 µM]
active: Potency [1] 20 µM

CSCCC(C(=O)O)N1C(=O)c2ccc(C(=O)O)cc2C1=O (stereo not given)
inactive: Potency [1] | Potency [2] | activation [3] 4.67% [at 17.1 µM, percent relative to cAMP agonist control] | Potency [4] | activity change, negative = inhibition [5] -1.74% [at 30.8 µM]

COCCn1c(SCC(=O)Nc2ccc3c(c2)CCC3)nc2ccccc2c1=O
inactive: Potency [1] | Potency [2] | activation [3] -0.521% [at 17.1 µM, percent relative to cAMP agonist control] | Potency [4] | activity change, negative = inhibition [5] -10.3% [at 30.8 µM]

CCc1cccc2c(C(=O)COC(=O)c3nccnc3N)c[nH]c12
inactive: Potency [1] | Potency [2] | Potency [3] | Potency [4] | Potency [5]

Cc1ccc(-c2cc(C(=O)Nc3ccc4c(c3)OCCO4)c3ccccc3n2)cc1
inactive: Potency [1] | Potency [2] | activation [3] 9.86% [at 17.1 µM, percent relative to cAMP agonist control] | Potency [4] | activity change, negative = inhibition [5] 3.98% [at 30.8 µM]

CCOc1nc(C)cc(C)c1S(=O)(=O)c1ccc(Cl)cc1
inactive: Potency [1] | Potency [2] | activation [3] -7.98% [at 17.1 µM, percent relative to cAMP agonist control] | Potency [4] | activity change, negative = inhibition [5] 0.426% [at 30.8 µM]

CC(=O)c1ccc(NC(=O)CSc2nc(Nc3ccccc3)nc(N3CCOCC3)n2)cc1
inactive: Potency [1] | Potency [2] | Potency [3] | Potency [4] | Potency [5]

CCOc1ccc(/C(C)=N/NC(=O)C(OC)c2ccccc2)cc1 (stereo not given)
inactive: Potency [1] | Potency [2] | Potency [3] | Potency [4] | Potency [5]

Cc1ccc2cc(CN(Cc3ccco3)C(=O)c3ccco3)c3nnnn3c2c1
active: Potency [4] 75.7 µM
inactive: Potency [1] | Potency [2] | Potency [3] | Potency [5]

O=C(NCc1ccco1)c1c[nH]c2ccc(S(=O)(=O)N3CCOCC3)cc2c1=O
inactive: Potency [1] | Potency [2] | activation [3] 7.59% [at 17.1 µM, percent relative to cAMP agonist control] | Potency [4] | activity change, negative = inhibition [5] 1.66% [at 30.8 µM]
